Data published in PubChem BioAssay.
The source made the active and inactive calls. Unless noted, no rule for the calls is given here.

What was measured:
[1] = resazurin metabolic signal in HepG2 cells – cell-based, resazurin fluorescence, 24 h, PK04 Diversity Set, profiling panel (AID 1172); details: HepG2 viability, higher = more signal
[2] = budding yeast growth changes without added modifier – OD600, strain BY4716, 24 h, basal condition, primary screen (AID 1173); details: S. cerevisiae BY4716 growth, OD600, 24 h; higher = more signal, called active from +8 up or from −8 down
[3] = viability profiling in MM1S myeloma cells – cell-based, resazurin fluorescence, basal, 24 h, PK04 Diversity Set, profiling panel (AID 1174); details: higher = more signal, called active from +8 up or from −8 down;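 also: MM1S multiple myeloma cell line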
[4] = molecular target: Dihydroorotate dehydrogenase (quinone), mitochondrial (Plasmodium falciparum (isolate 3D7)) (UniProt Q08210); test: inhibition of P. falciparum DHODH – biochemical, C-terminal His tag, absorbance 600 nm, primary screen (AID 1175); details: PfDHODH enzyme, DCIP absorbance 600 nm; higher = more signal, called active from +8 up or from −8 down;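 also: recombinant parasite enzyme with a five histidine tag at its C terminus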
Chain of Dihydroorotate dehydrogenase (quinone), mitochondrial (Plasmodium falciparum (isolate 3D7)) (Q08210 whole entry, looked up): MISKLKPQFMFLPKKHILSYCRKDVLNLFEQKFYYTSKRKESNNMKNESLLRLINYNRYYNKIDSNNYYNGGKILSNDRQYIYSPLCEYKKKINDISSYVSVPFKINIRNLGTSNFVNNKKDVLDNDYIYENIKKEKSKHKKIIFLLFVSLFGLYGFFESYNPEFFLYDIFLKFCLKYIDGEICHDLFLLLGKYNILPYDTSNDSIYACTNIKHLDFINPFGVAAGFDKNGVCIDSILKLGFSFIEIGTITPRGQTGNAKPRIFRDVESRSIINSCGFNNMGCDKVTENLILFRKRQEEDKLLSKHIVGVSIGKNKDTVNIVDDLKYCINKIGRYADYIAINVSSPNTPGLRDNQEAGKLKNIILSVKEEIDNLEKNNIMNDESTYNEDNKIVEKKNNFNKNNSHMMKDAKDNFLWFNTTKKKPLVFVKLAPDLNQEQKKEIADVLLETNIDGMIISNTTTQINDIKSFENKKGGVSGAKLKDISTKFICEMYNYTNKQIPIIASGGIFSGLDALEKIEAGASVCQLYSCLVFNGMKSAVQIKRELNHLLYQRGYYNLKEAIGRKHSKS

[5] = inhibition of PAO1 biofilm formation – strain PAO1, LB-PBS medium, absorbance 600 nm, primary screen (AID 1176); details: P. aeruginosa PAO1 growth/biofilm, A600, 12 h; higher = more signal
[6] = growth modulation of vineyard yeast isolate – strain RM11-1a, OD600, basal, 24 h, primary screen (AID 1177);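 also: cultures grown under basal conditions with no added stressor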; details: S. cerevisiae RM11-1a growth, OD600, 24 h; higher = more signal, called active from +8 up or from −8 down
[7] = growth of efflux-deficient E. coli DRC39 – strain DRC39, OD650, 24 h, E. coli filamentation inducers, primary screen (AID 1178);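 also: growth measured as culture turbidity by optical density at 650 nm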; details: E. coli DRC39 acrAB, higher = more signal, called active from +8 up or from −8 down
[8] = growth of efflux-deficient E. coli DRC39 – strain DRC39, OD650, 48 h, E. coli filamentation inducers, primary screen (AID 1179);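 also: screen aims at cell division blockers that make cells filament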; details: E. coli DRC39 delta-acrAB growth, higher = more signal, called active from +8 up or from −8 down
[9] = viability profiling in RPMI8226 myeloma cells – cell-based, resazurin fluorescence, basal, 24 h, PK04 Diversity Set, profiling panel (AID 1180); details: higher = more signal;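 also: RPMI8826 multiple myeloma cell line at 5000 cells per well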
[10] = molecular target: E3 ubiquitin-protein ligase XIAP (Homo sapiens) (UniProt P98170); test: small molecules binding XIAP protein – biophysical, small-molecule microarray, fluorescence 635 nm, primary screen (AID 1181); details: higher = more signal;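 also: score merges 667 nm emission and signal to noise over triplicate slides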
Chain of E3 ubiquitin-protein ligase XIAP (Homo sapiens) (P98170 whole entry, looked up, the tested form may be a part): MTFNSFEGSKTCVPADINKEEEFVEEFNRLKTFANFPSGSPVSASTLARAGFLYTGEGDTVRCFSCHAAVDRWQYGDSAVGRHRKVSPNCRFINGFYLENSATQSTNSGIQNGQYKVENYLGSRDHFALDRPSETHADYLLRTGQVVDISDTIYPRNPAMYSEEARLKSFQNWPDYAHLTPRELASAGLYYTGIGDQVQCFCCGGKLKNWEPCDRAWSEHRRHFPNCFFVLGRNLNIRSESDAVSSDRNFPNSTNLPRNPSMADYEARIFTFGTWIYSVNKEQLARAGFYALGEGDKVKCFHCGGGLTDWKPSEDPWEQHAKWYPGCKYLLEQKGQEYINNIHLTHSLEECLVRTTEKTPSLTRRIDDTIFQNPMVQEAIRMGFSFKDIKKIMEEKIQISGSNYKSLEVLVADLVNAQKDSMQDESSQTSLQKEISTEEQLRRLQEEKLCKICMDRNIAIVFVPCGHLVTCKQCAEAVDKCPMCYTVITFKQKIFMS

[11] = tested on: XIP peptide (Xip251-270) binding; test: XIP fragment 251-270 binding compounds – biochemical, small-molecule microarray, fluorescence 635/667 nm, 0.1 µg/mL protein, primary screen (AID 1182); details: fluorescent protein binding, 635 nm, higher = more signal, called active from +8 up or from −8 down
XIP peptide (Xip251-270) = test: compounds binding XIP fragment 251-270 – biochemical, small-molecule microarray, fluorescence 635/667 nm, 0.5 µg/mL protein, primary screen (AID 1183); details: fluorescence 635 nm, higher = more signal
[12] = blood-stage malaria parasite viability loss – strain 3D7, DAPI fluorescence, 100 nL, primary screen (AID 1184);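 also: parasites grown inside human red blood cells in medium with human serum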; details: P. falciparum 3D7 growth, 3 d, higher = more signal
[13] = molecular target: Homeobox protein Hox-A13 (Mus musculus) (UniProt Q62424); test: disruptors of Hoxa13 oligonucleotide interaction – biochemical, fluorescence polarization, labeled oligonucleotide, primary screen (AID 1185); details: Hoxa13:DNA binding, 15 min, higher = more signal, called active from +8 up or from −8 down
Chain of Homeobox protein Hox-A13 (Mus musculus) (Q62424 whole entry, looked up): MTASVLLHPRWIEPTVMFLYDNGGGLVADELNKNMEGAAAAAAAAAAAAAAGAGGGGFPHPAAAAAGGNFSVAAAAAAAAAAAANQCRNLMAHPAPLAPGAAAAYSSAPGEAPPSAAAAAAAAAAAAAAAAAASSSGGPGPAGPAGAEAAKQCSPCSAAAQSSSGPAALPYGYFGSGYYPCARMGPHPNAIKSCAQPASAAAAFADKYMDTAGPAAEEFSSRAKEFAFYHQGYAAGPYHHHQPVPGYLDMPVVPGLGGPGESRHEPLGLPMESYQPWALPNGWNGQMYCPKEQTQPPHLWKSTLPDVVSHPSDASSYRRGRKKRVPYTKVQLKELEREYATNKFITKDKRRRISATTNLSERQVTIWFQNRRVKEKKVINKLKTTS

[14] = blockers of DNA damage checkpoint Chk1 activation – imaging, HeLa, hydroxyurea, phospho-Chk1 antibody, percent positive cells, primary screen (AID 1186); details: hydroxyurea-induced phospho-Chk1 immunofluorescence imaging, higher = more signal
[15] = blockers of DNA damage checkpoint Chk1 activation – imaging, HeLa, hydroxyurea, phospho-Chk1 nuclear intensity, primary screen (AID 1187); details: hydroxyurea-induced phospho-Chk1 immunofluorescence imaging, higher = more signal

Row | SMILES | z-score [1] | z-score [2] | z-score [3] | composite z-score [4] | z-score [5] | z-score [6] | z-score [7] | z-score [8] | z-score [9] | composite z-score [10] | composite z-score [11] | composite z-score (XIP peptide (Xip251-270)) | z-score [12] | z-score [13] | z-score [14] | z-score [15]
1 | CCCCC=C[C@@H](NC(=O)Oc1cccc(C(F)(F)F)c1)c1ccccc1 | -1.68 | 1.74 (inactive) | -2.06 (inactive) | -3.25 (inactive) | 2.62 (inactive) | 1.37 (inactive) | -0.844 (inactive) | -0.665 (inactive) | -2.1 | 0.0748 | -0.361 (inactive) | 0.168 | -1.01 | -0.127 (inactive) | 0.38 (inactive) | -0.018 (inactive)
2 | CC(CO)N1C(=O)[C@@H]2C3C(=O)OCCC/C=C\[C@H]3OC23C=CCN(c2ccc4ccccc4c2)C(=O)[C@@H]13 (some centres undefined) | -0.757 | -0.55 (inactive) | -0.208 (inactive) | 0.575 (inactive) | -0.456 (inactive) | 0.179 (inactive) | 0.162 (inactive) | 0.703 (inactive) | -0.0216 | -0.0989 | 0.372 (inactive) | 0.0016 | 0.252 | -3.77 (inactive) | -0.663 (inactive) | -0.182 (inactive)
3 | CN1C2C=C(CCCO)C(C3C(=O)N(C(N)=O)C(=O)C32)C1c1ccc(CN2CCCC2)cc1 (centres undefined) | -0.163 | 0.464 (inactive) | -0.508 (inactive) | -0.157 (inactive) | 0.661 (inactive) | -0.56 (inactive) | 0.359 (inactive) | 0.259 (inactive) | -0.287 | -0.0703 | 0.276 (inactive) | 0.297 | 0.446 | -5.26 (inactive) | 0.0965 (inactive) | -0.0741 (inactive)
4 | [N-]=[N+]=NCc1ccccc1C[C@]1(C(=O)O)N=C(c2ccc(OCCCO)cc2)O[C@H]1c1ccccc1N=[N+]=[N-] | -0.213 | -0.496 (inactive) | -1.43 (inactive) | 2.26 (inactive) | -0.043 (inactive) | 1.45 (inactive) | 0.989 (inactive) | -0.0775 (inactive) | -1.82 | 0.0808 | 0.525 (inactive) | 0.771 | -1.57 | -3.84 (inactive) | -0.1 (inactive) | 0.16 (inactive)
5 | COc1ccc(CCN2C(=O)[C@@]3(c4ccc([N+](=O)[O-])cc4)CC(=O)N(C4CCCCC4)[C@@H]3c3ccc(CO)cc32)cc1 | -0.356 | 1.37 (inactive) | -0.672 (inactive) | -25.9 (active) | 0.944 (inactive) | -0.582 (inactive) | -0.0051 (inactive) | -0.0209 (inactive) | -0.749 | -0.167 | 1.23 (inactive) | 0.311 | 0.706 | -0.544 (inactive) | 0.135 (inactive) | -0.0588 (inactive)
6 | Cc1ccc(S[C@]2(C(=O)NCCN3CCOCC3)CC(=O)N(Cc3ccccc3Cl)[C@@H]2c2ccc(CO)cc2)cc1 | 0.286 | -0.709 (inactive) | 1.04 (inactive) | -0.245 (inactive) | 0.621 (inactive) | 0.381 (inactive) | 0.381 (inactive) | 0.237 (inactive) | 0.958 | 0.0428 | -0.255 (inactive) | 0.686 | -1.47 | -4.04 (inactive) | -0.114 (inactive) | -0.121 (inactive)
7 | COCCCNC(=O)[C@@]1(Cc2ccccc2)N=C(c2ccc(OCCCO)cc2)O[C@H]1c1ccccc1 | 0.625 | -1.05 (inactive) | -0.0938 (inactive) | 0.282 (inactive) | 0.19 (inactive) | -0.82 (inactive) | 0.385 (inactive) | -0.456 (inactive) | 0.297 | -0.0376 | 0.111 (inactive) | 0.752 | -2 | -5.35 (inactive) | 0.129 (inactive) | 0.221 (inactive)
8 | C=CCNC(=O)[C@@H]1[C@H]2C(=O)O[C@H](c3ccccc3)[C@H](c3ccccc3)N2[C@H](c2ccc(OCCO)cc2)[C@@]12C(=O)Nc1ccc(C#Cc3ccc(OC)cc3)cc12 | -0.662 | 1.84 (inactive) | -0.718 (inactive) | -4.91 (inactive) | 1.81 (inactive) | 2.6 (inactive) | -1.48 (inactive) | -1.2 (inactive) | -1.25 | 0.0181 | 1.37 (inactive) | 0.792 | -2.28 | -1.61 (inactive) | 0.166 (inactive) | 0.143 (inactive)
9 | C=C(C)C1C(=C)CN([C@H](CO)c2ccccc2)C1=O (some centres undefined) | 1.04 | -2.16 (inactive) | 0.267 (inactive) | -0.232 (inactive) | -0.611 (inactive) | 0.229 (inactive) | 0.692 (inactive) | -0.829 (inactive) | -0.403 | -0.11 | -0.389 (inactive) | -0.149 | -0.977 | -2.61 (inactive) | -0.347 (inactive) | -0.339 (inactive)
